Assay results from PubChem BioAssay AID1619 (SRMLSC, 2009).
Among all 220,000 compounds or so, about 830 (0.38%) were called active.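 The calls were made as follows: active = compound inhibiting the enzyme by more than half at any dose during confirmatory dose-response retesting; inconclusive = strong single-dose inhibitors picked by rank but not retested; inactive = the rest.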 The list is a sample of the results. Results with a measured potency or affinity are listed apart.

These molecules were tested against Leucine aminopeptidase (Plasmodium falciparum (isolate 3D7)) (UniProt Q8IL11) (assay: P. falciparum M17LAP inhibitors, primary screen, biochemical, fluorogenic H-Leu-NHMec substrate, 1536-well (AID 1619;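 also: plate controls were full reaction with DMSO carrier for no effect and no enzyme background for full effect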)). Conditions: recombinant M17LAP, H-Leu-NHMec fluorogenic kinetic assay; at 30 µM; stronger effect = higher value.
Chain of Leucine aminopeptidase (Plasmodium falciparum (isolate 3D7)) (Q8IL11 whole entry, looked up): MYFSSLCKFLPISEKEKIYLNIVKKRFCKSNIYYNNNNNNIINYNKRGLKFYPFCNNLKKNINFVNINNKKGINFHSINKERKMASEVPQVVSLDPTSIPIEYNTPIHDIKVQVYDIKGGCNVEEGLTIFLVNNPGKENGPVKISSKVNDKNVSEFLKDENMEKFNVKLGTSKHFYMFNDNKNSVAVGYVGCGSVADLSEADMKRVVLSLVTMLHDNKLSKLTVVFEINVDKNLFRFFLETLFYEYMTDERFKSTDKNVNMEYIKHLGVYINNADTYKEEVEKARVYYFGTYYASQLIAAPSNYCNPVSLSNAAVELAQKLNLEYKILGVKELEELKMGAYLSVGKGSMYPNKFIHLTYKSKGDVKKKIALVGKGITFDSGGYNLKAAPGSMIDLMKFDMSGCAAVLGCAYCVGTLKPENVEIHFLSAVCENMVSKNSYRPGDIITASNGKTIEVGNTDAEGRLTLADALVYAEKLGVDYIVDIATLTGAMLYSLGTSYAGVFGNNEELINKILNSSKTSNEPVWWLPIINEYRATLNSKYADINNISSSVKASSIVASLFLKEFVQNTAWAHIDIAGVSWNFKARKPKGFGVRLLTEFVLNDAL

Structure (SMILES) | inhibition
O=C(NCCc1ccc(S(=O)(=O)N2CCCC2)cc1)c1cccs1 | 22.4% (inactive)
O=C(CSc1nnc(CNC(=O)c2ccco2)o1)Nc1ccccc1 | 21.5% (inactive)
O=C1NC(=S)S/C1=C\c1cc2ccccc2nc1N1CCCCC1 | 8.4% (inactive)
COc1ccc2nc(N3CCCCC3)c(/C=C3\SC(=S)NC3=O)cc2c1 | 15.3% (inactive)
O=C(CSCc1ccccc1Br)N/N=C/c1ccc(OCC(=O)N2CCCCC2)cc1 | 9.49% (inactive)
O=C1NC2(CCCCC2)C(=O)N1/N=C/c1ccccc1Br | -1.17% (inactive)
CCCc1nc2ccccc2c(=O)n1/N=C/c1ccccc1O | -13.5% (inactive)
CCCc1nc2ccccc2c(=O)n1/N=C/c1ccc(O)cc1 | -6.52% (inactive)
Cc1ccc(-c2ccc(NC(=O)C3C4C=CC(C4)C3C(=O)O)cc2)o1 (stereo not drawn) | 51.5% (inactive)
Cc1ccc(-c2cccc(NC(=O)C3C(C(=O)O)[C@@H]4C=C[C@H]3C4)c2)o1 (stereo partly drawn) | 22.7% (inactive)
CCOC(=O)C/C(C)=N/NC(=O)C1CC1(c1ccccc1)c1ccccc1 (stereo not drawn) | -7.82% (inactive)
Cc1cc(NC(=O)c2ccc(NC(=O)C3CC3)cc2)no1 | -1.13% (inactive)
COc1ccc(Br)cc1CN(C)C(C)C(=O)Nc1cccc(C(C)=O)c1 (stereo not drawn) | -4.69% (inactive)
Cc1ccc(NC(=O)Cn2cc3c(n2)CCC(C)C3)cc1 (stereo not drawn) | -7.43% (inactive)
CC1CCc2nn(CC(=O)Nc3ccc(F)cc3F)cc2C1 (stereo not drawn) | 6.54% (inactive)
CC1CCN(S(=O)(=O)c2ccc3ncn(CC(=O)N(C)Cc4ccccc4)c(=O)c3c2)CC1 | 3.66% (inactive)
COc1ccc(N2C(=O)CCC(C(=O)N3CCCCCC3)C2c2ccc(OC)c(OC)c2)cc1 (stereo not drawn) | -1.54% (inactive)
CCCCC(CC)C(=O)NCC(C)NC(=O)C(CC)CCCC (stereo not drawn) | 2.99% (inactive)
CCOc1ccc(C(=O)NCC(=O)OCC(=O)Nc2ccccc2OCC)cc1 | 0.01% (inactive)
CC(OC(=O)Cc1coc2ccc3ccccc3c12)C(=O)Nc1ncc(Cl)cc1Cl (stereo not drawn) | 5.82% (inactive)
Cn1c(=O)[nH]c(=O)c2c1nc(NC1CCCCC1)n2CC(=O)NC1CCCCC1 | 10.2% (inactive)
COc1cccc(NC(=O)CC2COc3ccccc3O2)c1 (stereo not drawn) | 7.49% (inactive)
COc1ccc(NC(=O)CCC2COc3ccccc3O2)c(OC)c1 (stereo not drawn) | 11.9% (inactive)
COc1cc(OC)c(OC)cc1NC(=O)CC1COc2ccccc2O1 (stereo not drawn) | -17.5% (inactive)

Structure (SMILES) | inhibition
COc1ccc(C)cc1NC(=O)CC1COc2ccccc2O1 (stereo not drawn) | 4.49% (inactive)
FC(F)(F)c1ccccc1NC(=S)N1CCN(c2ccccn2)CC1 | 1.6% (inactive)
Oc1cc(Cc2ccccc2)cnc1CN1CCOCC1 | -3.17% (inactive)
CCCCCOP(=O)(c1ccccc1)c1ccccc1 | -7.38% (inactive)
CCc1ccc(-n2c(SCC(=O)N3Cc4ccccc4CC3C(=O)O)nnc2-c2ccncc2)cc1 (stereo not drawn) | -6.38% (inactive)
CC(c1ccon1)N(C)Cc1c(C(=O)N(C)Cc2ccccc2)nc2ccccn12 (stereo not drawn) | 11.8% (inactive)
Cc1cc(C(=O)CSc2cccc[n+]2[O-])c(C)n1-c1ccc(Br)cc1 | 1.39% (inactive)
CCN1c2ccccc2-c2nc3ccccc3n2C1c1cccnc1 (stereo not drawn) | -45% (inactive)
O=C(COC(=O)CCC(=O)c1ccc(Cl)cc1)NC1CC1 | 10.9% (inactive)
O=C(c1ccccc1Cl)N1CCn2c1nc1ccccc12 | 24.5% (inactive)
CCOCCCn1c(SCC(=O)Nc2cc(C(C)(C)C)nn2-c2ccccc2)nc2ccccc2c1=O | -8.18% (inactive)
O=C(O)c1cccc(N2C(=O)/C(=C/c3ccc([N+](=O)[O-])cc3)C=C2c2ccccc2)c1 | 31.6% (inactive)
O=C1/C(=C/c2ccc([N+](=O)[O-])cc2)C=C(c2ccccc2)N1c1ccccc1 | 1.75% (inactive)
CCOC(=O)CC(=O)CSc1nc(C)cc(C)c1C#N | -4.47% (inactive)
COc1cc(NC(=O)c2cccc(C)c2)c(OC)cc1NC(=O)CN1CCOCC1 | 14.9% (inactive)
CN1C(=O)S/C(=C\c2ccccc2OCc2ccc(C(=O)O)cc2)C1=O | 5.62% (inactive)
Cc1ccccc1/C=C1\SC(=S)N(/N=C/c2cc([N+](=O)[O-])ccc2O)C1=O | 15.5% (inactive)
O=C(O)COc1ccccc1/C=C1\SC(=Nc2ccc(F)cc2)N(c2ccc(F)cc2)C1=O | 2.19% (inactive)
O=C(O)COc1ccccc1/C=C1\SC(=S)N(c2cccnc2)C1=O | 10.2% (inactive)
Cc1cccc(C2c3[nH]c4ccccc4c3CCN2C(=O)c2cn(C)c3ccccc3c2=O)n1 (stereo not drawn) | 8.5% (inactive)
COCCCNC(=S)N/N=C/c1ccccc1O | 19.4% (inactive)
CCc1nnc(SCC(=O)Nc2ccccc2)nc1CC | 21.8% (inactive)
O=C(CSC1=NCCN1)Nc1cccc(C(F)(F)F)c1 | -6.47% (inactive)
CCc1ccc(NC(=O)CSc2nnc(CC)c(CC)n2)cc1 | 29.2% (inactive)

Structure (SMILES) | inhibition
Cc1cc(C)nc(SCc2nnc(SCC(=O)Nc3ccc(Cl)c(C(F)(F)F)c3)o2)n1 | 10.2% (inactive)
O=C(O)CCCC(=O)Nc1cccc(C(F)(F)F)c1 | 24.8% (inactive)
CNCC(=O)Nc1ccc(Cl)c(C(F)(F)F)c1 | -1.94% (inactive)
Cc1cc(C)nc(/N=C(\NC(=O)C(C)(C)C)Nc2ccc(F)cc2)n1 | 12.7% (inactive)
CN(C)CCNC(=S)Nc1ccc(-c2nc3ccccc3[nH]2)cc1 | 18.8% (inactive)
COc1ccc(-c2csc3nc(C)nc(N4CCN(c5ccc(C(C)=O)cc5)CC4)c23)cc1OC | -3.5% (inactive)
COCCSc1ccccc1C(=O)N1CCCC(C)C1 (stereo not drawn) | -3.2% (inactive)
CC(C)(C)C(=O)Nc1cccc(-c2ncon2)c1 | 1.81% (inactive)
NS(=O)(=O)c1ccc(NC(=O)Cn2ncc3c2-c2ccccc2OC3)cc1 | -1.22% (inactive)
COc1ccc(OC)c(CNC(=O)Cc2c(C(=O)O)[nH]c3ccccc23)c1 | 28.4% (inactive)
COc1cccc(CNC(=O)Cc2c(C(=O)O)[nH]c3ccccc23)c1 | 8.02% (inactive)
Cc1ccc(NC(=O)C(=O)NCC2CCCO2)cc1C (stereo not drawn) | -1.64% (inactive)
COc1ccc(S(=O)(=O)Nc2nncs2)cc1 | 54.3% (inactive)
COCc1nnc(NS(=O)(=O)c2ccc(C)cc2)s1 | 4.91% (inactive)
Cc1cc(C)c(C#N)c(SCC(=O)Nc2ccccc2C)n1 | -11.6% (inactive)
Cc1ccccc1NC(=O)CSc1nc(N)c(C#N)cc1C#N | -1.94% (inactive)
Cc1nc(SCC(=O)Nc2ccc(F)cc2)c(C#N)c(C)c1CC(=O)c1ccc(Br)cc1 | -7.6% (inactive)
Cc1cc(C)c(C#N)c(SCC(=O)Nc2ccccc2C(N)=O)n1 | -14.1% (inactive)
Cc1cc(C)c(C#N)c(SCC(=O)Nc2ccc3c(c2)OCO3)n1 | 2.63% (inactive)
COc1ccc(-c2cc(C(F)(F)F)c(C#N)c(SCC(=O)Nc3ccccc3C#N)n2)cc1 | -5.46% (inactive)
Cc1ccc(C)c(NC(=O)CSc2nc(C)cc(C)c2C#N)c1 | 11.2% (inactive)
COCc1cc(C)nc(SCC(=O)Nc2ccccc2C)c1C#N | -1.72% (inactive)
O=C(NCCc1c[nH]c2ccccc12)/C(=C/c1cccnc1)NC(=O)c1cccs1 | 7.81% (inactive)
Cc1ccc(NC(=O)CCCN2C(=S)NC(C)(C)CC2C)cc1 (stereo not drawn) | 4.19% (inactive)

Structure (SMILES) | inhibition
CCCN(c1nc(C)cc(OC)n1)S(=O)(=O)c1ccccc1 | -8.31% (inactive)
N#CC1=C(N)Oc2n[nH]c(-c3cccs3)c2C1c1cccnc1 (stereo not drawn) | 24.1% (inactive)
CCOc1ccc(-c2[nH]nc3c2C(c2cccnc2)C(C#N)=C(N)O3)cc1 (stereo not drawn) | 24.6% (inactive)
Cc1cc(-c2[nH]nc3c2C(c2ccsc2)C(C#N)=C(N)O3)c(C)s1 (stereo not drawn) | 45.6% (inactive)
COc1ccc(-c2[nH]nc3c2C(c2ccsc2)C(C#N)=C(N)O3)cc1 (stereo not drawn) | 72.1% (inactive)
Cc1cc(-c2[nH]nc3c2C(c2ccc(Cl)cc2)C(C#N)=C(N)O3)c(C)s1 (stereo not drawn) | 23.3% (inactive)
N#CC1=C(N)Oc2n[nH]c(-c3ccncc3)c2C1c1ccsc1 (stereo not drawn) | 27.9% (inactive)
Cc1cc(NS(=O)(=O)c2ccc(NC(=O)c3ccc(Br)o3)cc2)nc(C)n1 | 4.58% (inactive)
N/C(=N\OC(=O)CCC1CCCC1)c1ccccn1 | 7.09% (inactive)
CCOn1c(-n2nc(C)cc2C)nc2ccccc2c1=O | -1.28% (inactive)
Cc1ccc(-c2noc(CCC(=O)NCC3CCN(Cc4cccc(C)c4)CC3)n2)cc1 | -0.25% (inactive)
COc1cc(/C=C2/NC(=O)N(Cc3ccccc3F)C2=O)ccc1Oc1ccc([N+](=O)[O-])cn1 | -10.8% (inactive)
COc1cccc(CN2CCN(C3CCN(c4ccccc4F)CC3)CC2CCO)c1 (stereo not drawn) | 3.43% (inactive)
COc1ccc(NC(=O)CSc2nncn2C)c([N+](=O)[O-])c1 | 41.3% (inactive)
CCOc1ccc(NC(=O)Cc2cccc3ccccc23)c([N+](=O)[O-])c1 | 33.7% (inactive)
CCOc1ccc(NC(=O)COc2ccccc2)c([N+](=O)[O-])c1 | 4.93% (inactive)
COc1ccc(NC(=O)CSc2ccccn2)c([N+](=O)[O-])c1 | 4.06% (inactive)
CCOc1ccc(OCC(=O)Nc2ccc(OC)cc2[N+](=O)[O-])cc1 | -4.57% (inactive)
COc1ccc(NC(=O)CSc2ccccc2)c([N+](=O)[O-])c1 | 13% (inactive)
CCCc1cc(=O)oc2cc(OCC(=O)Nc3cc(C)on3)ccc12 | -41.2% (inactive)
CCNS(=O)(=O)c1ccc2c(c1)n(C)c(=O)n2C | 6.77% (inactive)
